# IL1B secr inh: inflammasome signaling inhibition, IL-1 beta readout; hit rate 4.7% among 360,000; activity change, % at 57.5 µM; AID 743279; THP-1 LPS/ATP IL-1B secretion, AlphaLISA, 16 h; hits give low values; in the data active = activity change below about -50%; inconclusive = mostly about -30% to -49%
#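 THP-1 cells pretreated 1 hr with compounds (up to 57.5 uM final), then stimulated with LPS (250 ng/mL final) plus ATP (1.25 mM final); secreted IL-1B measured by AlphaLISA after 16 hr, decreased signal indicating inhibition.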
# DT40 TDP1 CPT: growth inhibition of DT40 Tdp1-/-;hTDP1 cells with camptothecin (screen for TDP1 inhibitors); hit rate 12% among 420,000; chicken DT40 Tdp1-/-;hTDP1 cells + 20 nM CPT, ATP luminescence, 48 h; AID 686979; Potency, µM (doses to about 46.2 µM), for the others: at the top dose activity change, negative = growth inhibition, most hits filed as inhibitors; also: potency is read from the fitted curve at half-maximal effect; nearly all actives have a fitted effect of over 55% in size
#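 Cell growth measured by CellTiter-Glo luminescence after a minimum 48 h, 37 C compound exposure with 20 nM CPT in Tdp1-knockout DT40 cells stably expressing hTDP1, seeded 400/well; qHTS titration format.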
# Giardia kill: kills Giardia lamblia | Giardia lamblia trophozoite viability | activity change, % at 7.66 µM, hits read low | hit rate 0.15% among 340,000; in the data active = activity change below about -80%; inconclusive = between about -30% and that limit;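 also: parasites exposed to compound for two days anaerobically before the ATP read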
#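 Viability, read as ATP luminescence: trophozoites at 100 cells/well, compound added, 48 hrs anaerobic at 37 deg C, then 15-30 min room-temperature development before reading.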
# DT40 TDP1 no CPT: qHTS for Inhibitors of human tyrosyl-DNA phosphodiesterase 1 (TDP1): qHTS in cells in absence of CPT. DT40 Tdp1-/- hTDP1 cells, no CPT, ATP luminescence, 48 h. hit rate 15% among 420,000. Potency, µM (titrated, usually from 46.2 µM), without a hit: at the top dose activity change, negative = growth inhibition, actives largely listed as inhibitors; also: potency is read from the fitted curve at half-maximal effect; nearly all actives have a fitted effect of over 55% in size
#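 Chicken DT40 Tdp1-/- cells stably complemented with human TDP1 were seeded at 400 cells/well with DMSO in place of 20 nM camptothecin. After compound pinning, cells grew at least 48 hr at 37 °C; viability read by CellTiter-Glo luminescence.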
# ELG1 DNA repair: inhibitors of ELG1-dependent DNA repair in HEK293T cells. HEK293T ELG1-luciferase reporter, luminescence, 16 h; DNA damage induced by 5-fluorouridine. Potency, µM (top dose mostly 46.1 µM), inactives show at the top dose activity change, negative = inhibition, actives largely listed as inhibitors. hit rate 2.3% among 330,000; also: potency is read from the fitted curve at half-maximal effect; nearly all actives have a fitted effect of over 55% in size
#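 Luminescence from the luciferase reporter, measured 30 min after ONE-Glo reagent at room temperature, was the read-out. Beforehand, 2,000 cells per well were exposed for 16 hr at 37 °C to 5-fluorouridine together with compound or vehicle.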
# TDP1 inh: inhibitors of human tyrosyl-DNA phosphodiesterase TDP1; Q9NUW8; recombinant TDP1, AlphaScreen DNA substrate cleavage; Potency, µM (doses to about 130 µM), without a hit: at the top dose activity change, negative = inhibition, most hits filed as inhibitors; hit rate 0.28% among 350,000; also: potency is read from the fitted curve at half-maximal effect; nearly all actives have a fitted effect of over 40% in size
# Target sequence (Q9NUW8 whole entry, looked up): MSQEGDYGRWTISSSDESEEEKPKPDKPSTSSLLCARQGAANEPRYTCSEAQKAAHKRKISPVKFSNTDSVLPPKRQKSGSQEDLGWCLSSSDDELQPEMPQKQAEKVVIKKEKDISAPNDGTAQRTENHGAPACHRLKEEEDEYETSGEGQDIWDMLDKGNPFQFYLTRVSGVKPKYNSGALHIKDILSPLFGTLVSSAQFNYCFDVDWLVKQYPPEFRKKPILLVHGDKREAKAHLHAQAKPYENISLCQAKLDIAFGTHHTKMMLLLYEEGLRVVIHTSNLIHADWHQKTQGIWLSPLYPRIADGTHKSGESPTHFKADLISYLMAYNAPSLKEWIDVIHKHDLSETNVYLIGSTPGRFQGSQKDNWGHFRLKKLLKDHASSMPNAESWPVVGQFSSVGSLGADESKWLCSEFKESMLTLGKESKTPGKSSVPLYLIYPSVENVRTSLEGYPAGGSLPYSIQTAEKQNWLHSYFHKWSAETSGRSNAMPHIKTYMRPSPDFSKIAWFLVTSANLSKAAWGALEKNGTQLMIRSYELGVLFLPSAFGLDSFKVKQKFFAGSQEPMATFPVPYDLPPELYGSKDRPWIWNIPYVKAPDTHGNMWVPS
#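 Tdp1 1 nM final; 15 min RT w/ cpd; substrate 15 nM, 5 min; beads 10 ug/ml, 10 min; AlphaScreen read. Neg ctrl: no enzyme.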
# * marks the source's active call; other numbers are inactive results; i = inactive; ? = inconclusive; / = no result shown; [ ] = another dose, or the depositor's remark. In the library only some 19% were active in any assay of this set; here they are far more common. Unless noted, calls follow the shape of the dose curve; as a rule, active = well fitted curve in the direction sought with a large enough effect; inconclusive = small, poorly fitted or top-dose-only effect, or another doubt; inactive = no such curve, though single readings can be large; an effect the other way counts as inactive or inconclusive. % is scaled to controls: 0 for no effect and ±100 for the full control effect.
SMILES,IL1B secr inh,DT40 TDP1 CPT,Giardia kill,DT40 TDP1 no CPT,ELG1 DNA repair,TDP1 inh
CN(c1ccccc1)S(=O)(=O)c1ccc(Cl)c(C(=O)Nc2nn[nH]n2)c1,12,4%,0,2%,-9%,1%
CCN1C(=O)[C@H]2[C@H]3CN=C(SCC4CC4)N3[C@@](Cc3ccccc3)(C(=O)OC)[C@H]2C1=O,-19,-27%,-10,?,6%,-3%[56.1 µM]
Cc1nn(C)cc1S(=O)(=O)N1CCN(c2ccccc2F)CC1,i,-19%,14,-22%,-12%,1%
COCCN1CCN(C(=O)c2cnn(-c3nccc(-c4cc5ccccc5o4)n3)c2C2CC2)CC1,/,-2%[9.04 µM],/,-25%,/,/
CC(=O)c1c(N2CCCC2)nc(=S)n(-c2ccccc2)c1C,-4,12µM*,1,8.2µM*,17%,7%
O=C(Cn1cc(SCc2ccc(F)cc2)c2ccccc21)N1CCCC1,/,?,/,?,/,5%
COC(=O)c1cn(C(=O)c2cccc(C)c2)c2ccccc12,-11,-5%,9,-2%,1%,0%
COc1ccc(-c2nc(CN3CCCCC3CCc3ccccn3)c(C)o2)cc1 (centres undefined),15,6%,12,?,0%,0%
COc1ccc(C(=O)NC(=S)Nc2ccccc2N2CCOCC2)cc1Br,-22,?,-2,18µM*,?,5%
COCCNC(=O)c1cccc(OC2CCN(Cc3ccccc3C)CC2)c1,34,15%,-5,7%,-8%,/
Cc1cccc(NC(=O)c2ccccc2O)c1C,-61*,21µM*,-10,?,?,0%
Cc1ccccc1OCC(=O)Nc1sc2c(c1C#N)CCC2,-6,?,19,-29%,?,-1%
COCCn1nnnc1C(c1cc2c(C)cc(C)cc2[nH]c1=O)N1CCCCCC1 (centres undefined),-19,23µM*,-3,18µM*,6%,/
Cc1ccc(-c2nc3c4ccccc4ccn3c2Cc2ccsc2)cc1,0,16µM*,/,?,/,/
Cc1cccc(/C=N\NC(=O)c2sccc2-n2cccc2)c1,-15,-11%,7,-11%,3%,4%
CCc1ccccc1NC(=O)Cn1c(=O)oc2ccccc21,/,2.3µM*,/,0.46µM*,/,5%
CCCCc1c(O)nc(SCC(=O)c2ccccc2)n(-c2ccccc2OC)c1=O,/,-9%,-9,8.2µM*,-2%,5%
O=C(O)c1ccccc1C(=O)NC1Cc2ccccc2C1,-5,-8%,-2,-7%,2%,0%
CCc1ccc(NC(=O)Cn2cnc3sc(C)c(S(=O)(=O)N4CCN(c5ccccc5OC)CC4)c3c2=O)cc1,/,?,/,16µM*,/,6%
CC(C)N1C(=O)/C(=C\c2nc3ccccc3c(=O)[nH]2)c2ccccc21,-100*,?,-3,29µM*,?,8%
CCOCCOc1cccc(C(=O)NC(C)c2ccc3ccccc3c2)c1 (centres undefined),-18,-26%,29,-24%,-28%,/
COc1ccc(CCNC(=S)NC(=O)c2ccccc2)cc1C,-28,?,-1,?,13µM*,7%
CCO[C@H]1OC(C(=O)N2CCN(Cc3ccc4c(c3)OCO4)CC2)=C[C@@H](C2CCCCC2)[C@@H]1CCCO,5,15µM*,15,16µM*,-12%,8%
COc1cccc(C(=O)Nc2cc(OC)ccc2NC(=O)c2ccco2)c1,i,-23%,13,-1%,0%,2%
Cn1c(=O)c2c(-c3ccccc3)n(-c3cccc(O)c3)cc2n(C)c1=O,-13,18µM*,/,9.2µM*,/,/
SMILES,IL1B secr inh,DT40 TDP1 CPT,Giardia kill,DT40 TDP1 no CPT,ELG1 DNA repair,TDP1 inh
CCCC(=O)N(C1CC(C)C(C#N)(C#N)C1(C#N)C#N)N(C)C (centres undefined),-101*,1.3µM*,-3,2.3µM*,?,/
CCOc1ccc(CN(C(=O)c2nc(SC)ncc2Cl)C2CCS(=O)(=O)C2)cc1 (centres undefined),/,-25%,/,16µM*,/,0%
COc1ccc(CCNC(=O)c2ccc3c(c2)N(Cc2ccc(Cl)cc2)C(=O)c2ccccc2S3)cc1OC,/,?,/,16µM*,/,8%
CCN(CC)S(=O)(=O)c1cccc(C(=O)N/N=C/c2ccc(O)c(O)c2O)c1,35,15µM*,-13,16µM*,-14%,6%
CCN(Cc1cccs1)C(=O)CN1C(=O)NC2(CCCc3ccccc32)C1=O (centres undefined),-28,21µM*,2,-19%,12%,1%
O=C(Cc1cccc2ccccc12)N1CCCc2ccccc21,-27,?,3,-25%,20%,-4%
N#Cc1ccc(C(C(=O)NC2CCCCC2)n2c(=O)c(-c3ccco3)nc3ccccc32)cc1 (centres undefined),?,15µM*,/,16µM*,/,/
Cc1ccc2cc(C=O)c(N3CCOCC3)nc2c1C,?,?,-6,18µM*,7%,/
OC(c1ccccc1)c1nc(-c2cc(F)cc(F)c2)cs1 (centres undefined),-8,?,/,?,/,/
O=C(COCc1cc(-c2ccc(F)cc2)on1)Nc1cc(F)ccc1F,/,-28%,/,-30%,/,0%
Cc1ccc(Cn2ccn(Cc3ccccc3F)c(=O)c2=O)cc1,/,-11%,/,-27%,/,1%
COC(=O)c1ccc(CNC(=O)C2CCC(=O)N(CCCc3ccccc3)C2)cc1 (centres undefined),0,13µM*,-9,?,-14%,-4%
CCOC(=O)c1c(C)[nH]c(C)c1C(=O)CN1C(=O)NC2(CCC(C)CC2)C1=O (centres undefined),-24,-25%,-6,-23%,?,-5%
COc1cc(OC)c(NC(=O)Cn2c(SCc3ccccc3F)nc3cccnc32)cc1Cl,/,-1%,/,-4%,/,9%
CC1(c2cccc(Br)c2)NC(=O)N(CC(=O)Nc2ccc(N3CCCCC3)cc2)C1=O (centres undefined),-9,?,/,13µM*,/,/
C=CCOC(=O)C1=C(C)NC(C)=C(C(=O)OCC=C)C1/C=C/c1ccccc1,-69*,?,-1,?,?,-9%
Cc1ccc[n+](CC(=O)c2ccccc2)c1,/,/,/,/,4%,/
COc1ccc(-c2cc(C)no2)cc1S(=O)(=O)NCc1cccs1,/,15µM*,/,15µM*,/,3%

# Assay outcomes from PubChem.
